From PubChem BioAssay
a7 integrin act: activators of alpha7 integrin expression for muscular dystrophy; Potency, µM (highest dose often 38.3 µM), actives largely listed as activators; hit rate 0.064% among 350,000; alpha7betagal myoblasts, beta-gal FDG fluorescence, 48 h; note: nearly all actives have a fitted effect of over 60% in size
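Alpha7betagal+/- myoblasts (passage 13) were plated 16-24 hr, then exposed to compounds (1:260 dilution of DMSO stock) for 48 hours at 37C. After MPER lysis, β-galactosidase reporter activity was read as FDG fluorescence (ex 480/em 540) after 30 minutes.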
DRD3 agonist: D3 dopamine receptor (human) agonism; P35462; AID 652048; D3R DiscoveRx beta-arrestin cells, luminescence, 90 min; max activation, %; hit rate 0.58% among 410,000; in the data active = max activation above about 30%
Target sequence (P35462 whole entry, looked up): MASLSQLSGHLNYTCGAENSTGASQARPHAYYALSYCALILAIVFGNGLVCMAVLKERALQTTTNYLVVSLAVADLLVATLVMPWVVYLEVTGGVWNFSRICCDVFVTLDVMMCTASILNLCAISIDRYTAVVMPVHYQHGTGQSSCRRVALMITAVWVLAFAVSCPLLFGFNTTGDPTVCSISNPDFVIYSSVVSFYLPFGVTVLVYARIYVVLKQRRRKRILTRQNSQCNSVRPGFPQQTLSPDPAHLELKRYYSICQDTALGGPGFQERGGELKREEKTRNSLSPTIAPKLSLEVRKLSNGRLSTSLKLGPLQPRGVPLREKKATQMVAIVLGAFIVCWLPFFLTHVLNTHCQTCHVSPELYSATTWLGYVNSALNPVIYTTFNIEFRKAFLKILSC
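Agonist-mode cell screen: cells plated at 1500/well and incubated overnight at 37 °C, then exposed to library compounds for 90 min at 37 °C. Detection reagent was added for 30–60 min at room temperature, and luminescence was read.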
ATXN2 expr inh: reduces ATXN2 reporter expression in HEK-293 cells; HEK-293 ATXN2-luciferase reporter, luminescence, 24 h; Potency, µM (series often up to 57 µM), usual class: inhibitors; hit rate 0.72% among 360,000; AID 1745845; note: nearly all actives have a fitted effect of over 55% in size
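ATXN2-luciferase reporter cells (luciferase flanked by upstream and downstream ATXN2 gene portions) were treated 24 h at 37 °C with compounds at up to 57 uM. SteadyGlo luminescence gave expression; GF-AFC fluorescence gave viability.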
IL1B secr inh: blocks inflammasome-driven IL-1 beta release | THP-1 LPS/ATP IL-1B secretion, AlphaLISA, 16 h; active compounds read low | hit rate 4.7% among 360,000 | activity change, % at 57.5 µM; in the data active = activity change below about -50%; inconclusive = mostly about -30% to -49%
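THP-1 cells pretreated 1 hr with compounds (up to 57.5 uM final), then stimulated with LPS (250 ng/mL final) plus ATP (1.25 mM final); secreted IL-1B measured by AlphaLISA after 16 hr, decreased signal indicating inhibition.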
S2 tox: cell viability loss in ATXN counter-screen; S2 cells (HEK-293 line with an ATXN2-luciferase reporter) viability, CellTiter-Fluor protease fluorescence, 24 h; Potency, µM (titrated, usually from 56.7 µM), most hits filed as cytotoxic; hit rate 0.49% among 400,000; AID 651635; note: nearly all actives have a fitted effect of over 40% in size
D3 antag: blocks the human D3 dopamine receptor. P35462. D3R cells, DiscoveRx beta-arrestin luminescence, antagonist mode; active compounds read low. max response, negative = inhibition, %. hit rate 2.5% among 360,000. AID 652054; in the data active = max response below about -50%; inconclusive = no clear call, values can overlap the other calls
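Cells expressing the human receptor were seeded at 1500 cells/well, incubated overnight at 37 degrees C in 5% CO2, then exposed to library compounds with dopamine controls for 90 minutes at 37 degrees C before luminescent detection.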
Of the large screens only hits and unclear results are named; the others gave an inactive call. Compounds with a hit are over-represented: about 7% of the library has one in this group of screens. Unless noted, calls come from the whole dose curve; as a rule, active = well fitted curve in the direction sought with a large enough effect; inconclusive = small, poorly fitted or top-dose-only effect, or another doubt; inactive = no such curve, though single readings can be large; an effect the other way counts as inactive or inconclusive.

Cc1cccc(OCCSc2nc3ncnc(N)c3[nH]2)c1	ATXN2 expr inh inconclusive
CC(Nc1ccc(F)cc1F)C(=O)NC(=O)NC1CCCCC1 (stereo not given)	none
Clc1cccc(CNc2nnnn2-c2ccccc2)c1	D3 antag -52.1
COc1ccc(CN(C)CC(O)COc2ccc(-c3ccccc3)cc2)cc1OC (stereo not given)	ATXN2 expr inh inconclusive, IL1B secr inh -71, D3 antag inconclusive (no result: S2 tox)
O=C(CCl)Nc1cccc(-c2cnc3ccccc3n2)c1	ATXN2 expr inh inconclusive, IL1B secr inh -96.3 (no result: S2 tox)
Cc1cc(C(=O)N/N=C/c2ccc(-c3cccc(Cl)c3)o2)n[nH]1	a7 integrin act inconclusive, D3 antag -61
COc1ccc(OC)c(/C=C/C(=O)c2ccc3c(c2)OCCO3)c1	IL1B secr inh -101 (no result: ATXN2 expr inh)
CN1C(=O)c2cccc3c(S(=O)(=O)NCc4ccco4)ccc1c23	none
O=C(Cc1ccccc1)Nc1cccc(-c2nc3cccnc3s2)c1	DRD3 agonist 78.3 (no result: a7 integrin act, ATXN2 expr inh, IL1B secr inh, S2 tox, D3 antag)
CCC(=NN=C(CC)c1ccccc1O)c1ccccc1O	DRD3 agonist 44.9
CCCCN(CC)CCCNC(=O)c1cc2c(-c3ccc(OC)c(OC)c3)nn(C)c2s1	ATXN2 expr inh inconclusive, IL1B secr inh -70.4, S2 tox inconclusive, D3 antag -97.9
Cc1cccc(OCCCn2c(=O)sc3ccccc32)c1	none
CC1(c2ccc(OCC(N)=O)cc2)NC(=O)NC1=O (stereo not given)	none
Cn1c(=O)[nH]c(=O)c2c1nc(NCc1ccccc1)n2CCCc1ccccc1	none
CCc1c(C)sc(NC(=O)c2cc(-c3cc(OC)ccc3OC)on2)c1C#N	ATXN2 expr inh 14µM (no result: S2 tox)
O=C(Cn1nc2ccccc2n1)N/N=C/c1cc([N+](=O)[O-])ccc1O	ATXN2 expr inh 20µM, S2 tox inconclusive, D3 antag -65
COc1ccc(N2C(=O)C3CCCN3C2c2ccc(F)cc2)cc1Cl (stereo not given)	none
O=C1C=CC(=Nc2ccc3c(c2)Cc2cc(F)ccc2-3)O1	none
Cc1ccc(S(=O)(=O)N2CCN(C(=O)c3cccs3)CC2)cc1C	S2 tox inconclusive
O=C(CN1CCC(C(=O)c2ccc(F)cc2)CC1)Nc1ccccc1Cl	D3 antag -57
CCOc1cc(CNc2ccc(Br)cc2)cc(Br)c1OCC(=O)NC(C)(C)C	none
O=C(O)c1ccc(-c2nc3ccccc3[nH]2)cc1	none
C=CCC1C=C(Cc2ccccc2)CC(CC=C)N1 (stereo not given)	none
CCCCCc1c(-c2cccc(F)c2)ncn1CCc1ccccc1OC	ATXN2 expr inh inconclusive, S2 tox inconclusive (no result: a7 integrin act)
CCCCN(CCCNC(=O)c1ccc(CS(=O)(=O)c2c(Cl)cccc2Cl)o1)Cc1ccccc1	none
CCOC(=O)c1cnc2ccc(OC(F)(F)F)cc2c1Nc1ccccc1C(=O)O	DRD3 agonist 31 (no result: a7 integrin act, IL1B secr inh, D3 antag)
Cc1ccsc1/C=C1/C(=O)NN(c2ccccc2)C1=O	D3 antag inconclusive
Cc1cc([N+](=O)[O-])ccc1NCc1ccc2ccccc2c1	none
O=C(CSc1ccccc1)Nc1ccc(N2CCN(c3ccccc3)CC2)c(F)c1	none
CCCCc1c(-c2cccc(F)c2)ncn1CCc1ccccc1OC	ATXN2 expr inh inconclusive, IL1B secr inh -74 (no result: a7 integrin act, S2 tox)
Cc1ccc(/C=N/NC(=O)CNC(=O)c2cccs2)cc1	none
COc1ccccc1Cc1c(-c2ccco2)nc2c3ccccc3ccn12	none (no result: a7 integrin act)
CC1(C)COCN1S(=O)(=O)c1ccc(C(=O)Nc2nnc(-c3ccc(Cl)s3)o2)cc1	ATXN2 expr inh 7.9µM, S2 tox inconclusive
